Screening data as filed in PubChem.
KinaseGlo FLuc: counter-screen: inhibitors of Kinase-Glo firefly luciferase | Kinase-Glo luciferase, ATP luminescence, 8 min | Potency, µM (top dose mostly 38.3 µM), for inactives: top-dose activity change, negative = inhibition, actives largely listed as inhibitors | hit rate 0.28% among 200,000; note: nearly all actives have a fitted effect of over 60% in size
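Inhibition of Kinase-Glo luciferase light generation was assessed at 10 uM ATP in pH 7.2 imidazole buffer, with luminescence measured after eight minutes at ambient temperature.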
VP16 counter: inhibits Gal4-VP16 luciferase reporter, ROR gamma counter-screen; Drosophila S2 Gal4-VP16 UAS-luciferase, luminescence, 20 h; AID 2546; hit rate 3.5% among 310,000; Potency, µM (titrated, usually from 53.6 µM), without a hit: at the highest dose activity, negative = inhibition, actives largely listed as inhibitors;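 note: Gal4-VP16 expression switched on by copper sulfate through the metallothionein promoter; nearly all actives have a fitted effect of over 50% in size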
RORgamma inh: blocks mouse ROR gamma transcriptional activity | Drosophila S2 Gal4-RORgamma UAS-luciferase reporter, 20 h | AID 2551 | Potency, µM (series often up to 53.6 µM), inactives show at the top dose activity change, negative = inhibition, actives largely listed as inhibitors | hit rate 5.4% among 310,000; note: nearly all actives have a fitted effect of over 60% in size
Target sequence (P51450 whole entry, looked up, the tested form may be a part): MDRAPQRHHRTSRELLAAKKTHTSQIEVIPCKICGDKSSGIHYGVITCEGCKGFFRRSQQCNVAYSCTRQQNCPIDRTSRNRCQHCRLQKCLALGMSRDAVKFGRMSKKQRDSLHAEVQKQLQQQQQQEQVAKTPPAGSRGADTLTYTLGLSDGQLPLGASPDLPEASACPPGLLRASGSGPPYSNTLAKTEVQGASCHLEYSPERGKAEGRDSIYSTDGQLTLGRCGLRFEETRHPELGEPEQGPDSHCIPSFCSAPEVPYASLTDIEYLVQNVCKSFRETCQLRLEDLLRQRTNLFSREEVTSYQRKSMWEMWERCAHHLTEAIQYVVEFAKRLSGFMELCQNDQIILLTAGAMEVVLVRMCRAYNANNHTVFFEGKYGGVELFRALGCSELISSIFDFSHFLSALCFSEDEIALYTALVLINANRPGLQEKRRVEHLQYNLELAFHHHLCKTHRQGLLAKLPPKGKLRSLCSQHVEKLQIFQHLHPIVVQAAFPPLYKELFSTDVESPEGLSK
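Luminescence from a UAS-regulated Photinus luciferase reporter in stably transfected Drosophila Schneider cells is measured; decreased signal marks ROR gamma inhibition. Fusion expression is induced by 700 uM copper sulfate for 20 hr.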
Starred values were filed as active, the others as inactive; ? = inconclusive; nt = no result given; ! = not active in a repeat; [ ] = dose if it differs, or a comment. Shown are actives, neighbours in structure and some others; about 6.4% of the full set was active somewhere. Calls come from the whole dose curve; as a rule, active = well fitted curve in the direction sought with a large enough effect; inconclusive = small, poorly fitted or top-dose-only effect, or another doubt; inactive = no such curve, though single readings can be large; an effect the other way counts as inactive or inconclusive. % is set by controls: 0 for no effect and ±100 for the full control effect; potency is the fitted concentration of half-maximal effect.

SMILES | KinaseGlo FLuc | VP16 counter | RORgamma inh
Cc1ccc(N2CN(Cc3cccnc3)CNC2=S)c(C)c1 | -2% | -3% | -40%
Cc1ccc(C(=O)NC(=S)N(C)C2CCCCC2)cc1Br | nt | 0.5µM* | 0.22µM*
Oc1ccc(N=Nc2ccccc2-c2nn[nH]n2)c(O)c1 | nt | -17% | 16µM*
COc1ccc(OC)c(C(=O)/C=C/c2cccnc2)c1 | nt | 2.8µM* | 7.9µM*
CC1(C)CC(=O)C=C(Nc2ccc(C(=O)O)c(O)c2)C1 | nt | -8% | -4%
O=C(Cc1csc(Nc2nc(=S)[nH]c3ccccc23)n1)NCc1cccc(Cl)c1 | -3% | ? | 6.3µM*
COc1ccc(Cl)cc1NC(=O)C(C)N1CCN(c2ccccn2)CC1 (centres undefined) | nt | -2% | 23%
Cc1ccc(C)c(/C=N/Nc2ccccn2)c1 | 2% | 0% | 10µM*
O=C(CCC(=O)N1CCCC1)Nc1ccc(Cl)c(Cl)c1 | nt | -4% | 27%
Cn1cc(C(=O)N/N=C/c2cccs2)c2ccccc21 | 0% | ? | 10µM*
c1cnn(Cc2cnc(N3CCOCC3)s2)c1 | 0% | -3%[10 µM] | -2%
CC(C)(C)n1cnc2cc(NCc3cccs3)ccc21 | -1% | 5%[10 µM] | 11µM*
COCCCn1c(SCC(=O)NC2CCCCC2)nc2ccccc2c1=O | nt | 5% | -2%
O=[N+]([O-])c1ccc2c(c1Nc1ccccc1Cl)=NC1(CCCCC1)N=2 | nt | 3% | -11%
CCOC(=O)c1ccc(NC(=O)c2c(NC(=O)CCC(=O)O)sc3c2CCCCC3)cc1 | -2% | 1% | 10µM*
COC(=O)c1ccc(NC(=O)c2ccc(CN3CCOCC3)cc2)cc1 | -4% | nt | -9%[0.365 µM]
COc1cccc(OCCCn2cc(/C=C3/C(=N)N4C=C(C)SC4=NC3=O)c3ccccc32)c1 | -3% | 1.4µM* | 2.2µM*
COc1cc(/C=N/O)ccc1Oc1cnccn1 | nt | 0% | 5%
O=C1CCC=C1C(O)c1ccc(Cl)cc1 (centres undefined) | 1% | -21% | 10%
CC(/C=C/c1ccccc1F)=N\NC(=O)c1ccccc1 | -1% | 7.1µM* | 3.2µM*
CCCn1c(CCc2ccccc2)n[nH]c1=S | -6% | 18µM* | 7.1µM*
CCOc1ccc(-c2csc(NC(=O)CSCC(=O)O)n2)c2ccccc12 | -4% | 1% | 5%
O=C(CCn1ccnc1)Nc1nc2ccccc2[nH]1 | 1% | -13% | 14%
Cc1cnc(NC2=NCCC2)s1 | -1% | ? | 7.1µM*
N/C(=N\OC(=O)c1ccc(Cl)cc1Cl)c1ccccn1 | 11µM* | ? | 7.1µM*
SMILES | KinaseGlo FLuc | VP16 counter | RORgamma inh
COC(=O)C1(Cc2ccccc2)C=C2C(=C(C(C)C)C(=O)C2C)CN1 (centres undefined) | -2% | -5% | 39%
Cc1nc(NC(C)c2ccccc2)c2oc3ccccc3c2n1 (centres undefined) | -3% | 13µM* | ?
S=C(NCc1ccco1)Nc1ccc(Oc2ccccc2)cc1 | 4% | ? | 6.3µM*
NS(=O)(=O)c1ccc(CCNC(=O)CNC(=O)c2ccc(Oc3ccccc3)cc2)cc1 | nt | -8% | -10%
COc1ccc(C2/C=C\CN(S(=O)(=O)c3ccc(C)cc3)[C@H](Cc3ccccc3)C(=O)N2Cc2ccc(F)cc2)cc1 (some centres undefined) | nt | 3% | -44%
COc1cc(NS(=O)(=O)c2cccc([N+](=O)[O-])c2)c2ncccc2c1 | nt | 2µM* | 1.1µM*
Oc1cc2c(cc1O)C1c3ccc(O)c(O)c3OCC1(O)C2 (centres undefined) | ? | 13µM*! | ?
O=C(COc1ccc(F)cc1F)Nc1cccnc1 | nt | -18% | 11%
N/C(Cc1ccc(Cl)cc1Cl)=N\OC(=O)Cc1cccs1 | -3% | -10% | 34%
O=C(CCCCCn1c(=S)[nH]c2ccc(N3CCOCC3)cc2c1=O)NCc1ccccc1 | 1% | ? | -26%
COc1ccccc1NNC(=O)c1cc(C(C)(C)C)nn1Cc1ccccc1 | nt | -5% | ?
COc1cccc(Oc2c(C)oc3c(CN4CCCC4)c(O)ccc3c2=O)c1 | nt | -5% | -5%
COc1ccccc1-c1cc(C(F)(F)F)nc(S(=O)(=O)CCCC(=O)O)n1 | 0% | ? | ?
Cn1c(=O)cc(OCC(=O)NCc2cccs2)c2ccccc21 | 1% | 16% | -4%
CCC(C)Nc1nc(C)nc2c1oc1ccccc12 (centres undefined) | nt | ? | -16%
CCOc1ccc(NC(=O)CSc2nnc(-c3cc(C)[nH]n3)n2N)cc1 | nt | -10% | -15%
C=CC(C)(O)CC1[C@@]2(C)CCCC(C)(C)C2CC[C@]1(C)O (some centres undefined) | -3% | -26% | 2%
CN(Cc1ccccc1)/C(=N/O)c1cccc(Cl)c1 | nt | 1% | 23%
O=C(/C=C/c1ccco1)Nc1cccc(NC(=O)/C=C/c2ccco2)n1 | 0% | ? | 18%
Cc1nnc(S(=O)(=O)c2ccc(N=Nc3c(N)nc(N)nc3N)cc2)s1 | 0%[7.66 µM] | nt | nt
C=CCn1c(=NC(=O)c2ccc(S(=O)(=O)N3CCc4ccccc4C3)cc2)sc2cc(S(N)(=O)=O)ccc21 | -1% | -20% | -16%
COC(=O)CS(=O)(=O)c1cccc2cccnc12 | 2% | -1%[10 µM] | 3%
O=C(Nc1ccc2nc(-c3ccccn3)c(-c3ccccn3)nc2c1)N1CCOCC1 | -1% | -10% | 11%
CCOCCCNC(=O)C(c1ccc(OC)cc1)N(Cc1cccs1)C(=O)c1ccccn1 (centres undefined) | -5% | -2% | 14%
CSc1ncc(-c2ccc(Cl)cc2)[nH]1 | nt | -4% | 17%
SMILES | KinaseGlo FLuc | VP16 counter | RORgamma inh
O=C(NCc1n[nH]c(=S)n1-c1ccc(F)cc1)c1ccc(S(=O)(=O)N2CCCCC2)cc1 | nt | -2% | -24%
C=CCNC(=O)c1c[nH]c2ccc(S(=O)(=O)N(C)c3ccc(OCC)cc3)cc2c1=O | nt | -8% | ?
CCOC(=O)c1cc2c(nc1NC(=S)NCc1ccccc1)CCCC2 | -2% | 3.5µM* | 6.3µM*
Clc1cccc(OCCCn2ccnc2)c1 | nt | -13% | -27%
OC1CCN(Cc2ccc(OCc3ccccc3)cc2)CC1 | nt | ? | 10µM*
O=[N+]([O-])c1ccc(N2CCCC2)nc1N1CCCC1 | nt | -1% | 26%
O=C1NC(=O)C(c2cn(-c3ccccc3)nc2-c2ccc(F)cc2)N1 (centres undefined) | 0% | 4% | 5%
COc1ccccc1NC(=O)Nc1ccc(CC#N)cc1 | nt | 11% | 12%
O=C(CN1CCc2ccccc2C1)NC1CCCC1 | 1% | -1% | ?
CC/C(=N\NC(=O)c1ccc(-c2ccccc2)cc1)C12CC3CC(CC(C3)C1)C2 | 17% | ? | 22µM*
Cc1ccccc1C(=O)N(Cc1nc2ccccc2c(=O)[nH]1)C1CCCC1 | 2% | -1% | ?
COc1ccc(C(=O)NC(=O)Nc2cc(C)ccn2)cc1 | nt | 0.18µM* | 0.04µM*
Cc1ccc2nc(NC(=S)NC(=O)c3cccs3)sc2c1 | -2% | 3.2µM* | 1.1µM*
